“And” between values parts separate entries of the source, which are not always exact repeats. Identical values can stand only once. Out of some 5,500 compounds screened, about 2,000 (36%) were called active. Roughly 18% stayed inconclusive and do not appear here. Rule as the data show it: active = normalized growth mostly below about 0.91 (no sharp cut-off); inconclusive = no clear call, values can overlap the other calls; inactive = mostly above about 0.92. The list shows a part of the results.
Experiment: chemical genetic growth profiling, strain panel (AID 1159580);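 also: tested at 20 µM; growth read once vehicle control cultures reached saturation at 30 °C; 1 = growth at the plate median or of vehicle wells; lower values mean less growth of the strain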
Conditions: S. cerevisiae deletion strains, growth OD

Measured: normalized growth

CC(COc1ccccc1)N(CCCl)Cc1ccccc1 (stereo not given)
active: locus YCL011C, strain gbp2, active compounds read low 0.895
inactive: locus YAL013W, strain DEP1, active compounds read low 1.01 | locus YAL021C, strain ccr4, active compounds read low 0.96 | locus YAL026C, strain drs2, active compounds read low 0.936 | locus YAL030W, strain snc1, active compounds read low 0.974 | locus YAL040C, strain CLN3, active compounds read low 1.09 | locus YBL061C, strain skt5, active compounds read low 0.978 | locus YBR009C, strain hhf1, active compounds read low 0.99 | locus YBR021W, strain FUR4, active compounds read low 1.02 | locus YBR023C, strain chs3, active compounds read low 0.97 | locus YBR171W, strain sec66, active compounds read low 0.984 | locus YBR229C, strain ROT2, active compounds read low 1 | locus YBR231C, strain swc5, active compounds read low 1.01 | locus YBR279W, strain paf1, active compounds read low 0.961 | locus YCL016C, strain dcc1, active compounds read low 0.947 | locus YCL029C, strain bik1, active compounds read low 1.03 | locus YCL061C, strain MRC1 (second series), active compounds read low 0.956 | locus YCL061C, strain MRC1, active compounds read low 0.964 | locus YCL069W, strain vba3, active compounds read low 0.995 | locus YCR088W, strain abp1, active compounds read low 0.986 | locus YDL005C, strain med2, active compounds read low 0.972 | locus YDL035C, strain GPR1, active compounds read low 0.997 | locus YDL040C, strain nat1, active compounds read low 0.983 | locus YDL074C, strain BRE1, active compounds read low 1.02 | locus YDL101C, strain DUN1, active compounds read low 1.01 | locus YDL134C, strain PPH21, active compounds read low 1.01 | locus YDL185W, strain tfp1, active compounds read low 1.01 | locus YDL192W, strain arf1, active compounds read low 1.01 | locus YDR001C, strain nth1, active compounds read low 0.985 | locus YDR069C, strain doa4, active compounds read low 0.965 | locus YDR101C, strain arx1, active compounds read low 1.01 | locus YDR137W, strain rgp1, active compounds read low 0.853 | locus YDR150W, strain NUM1, active compounds read low 1.01 and 0.963 | locus YDR159W, strain sac3, active compounds read low 0.978 | locus YDR162C, strain NBP2, active compounds read low 0.998 | locus YDR195W, strain ref2 1.03 | locus YDR297W, strain sur2, active compounds read low 0.995 | locus YDR318W, strain mcm21, active compounds read low 1.01 | locus YDR334W, strain swr1, active compounds read low 0.969 | locus YDR335W, strain msn5, active compounds read low 0.974 | locus YDR363W, strain ESC2, active compounds read low 0.905 | locus YDR388W, active compounds read low 1.02 | locus YDR392W, strain spt3, active compounds read low 0.742 | locus YDR502C, strain sam2, active compounds read low 0.999 | locus YEL003W, strain gim4, active compounds read low 0.991 | locus YEL037C, strain rad23, active compounds read low 0.978 | locus YEL061C, strain CIN8 (second series), active compounds read low 0.971 | locus YEL061C, strain CIN8, active compounds read low 1.01 | locus YER002W, strain NOP16, active compounds read low 1.02 | locus YER015W, strain faa2, active compounds read low 0.993 | locus YER016W, strain bim1, active compounds read low 0.983 | locus YER110C, active compounds read low 1.01 | locus YER111C, strain swi4, active compounds read low 0.995 | locus YER155C, strain BEM2 (second series), active compounds read low 0.994 | locus YER155C, strain BEM2, active compounds read low 1.01 | locus YER167W, strain BCK2, active compounds read low 0.991 | locus YFR010W, strain ubp6, active compounds read low 0.986 | locus YGL078C, strain dbp3, active compounds read low 1.01 | locus YGL086W, strain mad1, active compounds read low 0.986 | locus YGL167C, strain pmr1, active compounds read low 1 | locus YGL173C, strain kem1, active compounds read low 1.01 | locus YGL227W, strain vid30, active compounds read low 0.973 | locus YGL240W, strain doc1, active compounds read low 1 | locus YGL248W, strain PDE1, active compounds read low 1.01 | locus YGL253W, strain hxk2, active compounds read low 0.921 | locus YGR078C, strain PAC10, active compounds read low 1.01 | locus YGR135W, strain pre9, active compounds read low 1.01 | locus YGR229C, strain SMI1, active compounds read low 0.999 | locus YGR252W, strain gcn5, active compounds read low 0.957 | locus YHR013C, strain ard1, active compounds read low 0.924 | locus YHR027C, strain rpn1, active compounds read low 0.991 | locus YHR030C, strain SLT2, active compounds read low 1.01 and 0.986 | locus YHR079C, strain IRE1 (second series), active compounds read low 1.02 | locus YHR079C, strain IRE1, active compounds read low 0.964 | locus YHR094C, strain hxt1, active compounds read low 1.02 | locus YHR129C, strain ARP1, active compounds read low 1.01 | locus YHR142W, strain chs7, active compounds read low 0.938 | locus YHR200W, strain rpn10, active compounds read low 1.01 | locus YIL066C, strain RNR3, active compounds read low 1.01 | locus YIL073C, strain SPO22, active compounds read low 1.05 | locus YIL125W, strain kgd1, active compounds read low 1.01 | locus YIR030C, strain dcg1, active compounds read low 1.02 | locus YJL092W, strain hpr5, active compounds read low 0.963 | locus YJL095W, strain BCK1 (second series), active compounds read low 0.958 | locus YJL095W, strain BCK1, active compounds read low 1 and 0.997 | locus YJL115W, strain asf1, active compounds read low 0.947 | locus YJL129C, strain trk1, active compounds read low 0.956 | locus YJL134W, strain LCB3, active compounds read low 1 | locus YJL154C, strain vps35, active compounds read low 0.982 | locus YJL164C, strain tpk1, active compounds read low 0.961 | locus YJL166W, strain qcr8, active compounds read low 0.974 | locus YJL168C, strain set2, active compounds read low 1.01 | locus YJL187C, strain SWE1 (second series), active compounds read low 1.03 | locus YJR043C, strain POL32, active compounds read low 1.02 | locus YJR066W, strain TOR1, active compounds read low 0.925
